According to PubChem BioAssay (EPA / NIEHS):
Activity calls are given as the source filed them. Rule for the calls: active = hit-call score of the fitted dose curve at least 0.9, where 1 is the maximum; inactive = score below 0.9.

How the values were obtained:
Settings in all cases: mRNA level, 48 h; actives raise or lower the signal
[1] = read-out: ATP-citrate lyase (ACLY), ACLY (gene 47); assay: LTEA_HepaRG_ACLY: Life Technologies and Expression Analysis (LTEA) Assay for ATP-citrate lyase (ACLY) using HepaRG (AID 2283466)
Method in brief: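 HepaRG, 48 h exposure, 8-pt half-log dilutions (top 100 uM), 0.5% DMSO. Readout: ACLY mRNA, TaqMan qRT-PCR, housekeeping-normalized (ACTB/GAPDH/POLR2A). Bidirectional curve fit vs DMSO.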

[2] = read-out: Peroxisomal acyl-coenzyme A oxidase 1 (ACOX1) gene, ACOX1 (gene 51); assay: LTEA_HepaRG_ACOX1: Life Technologies and Expression Analysis (LTEA) Assay for Peroxisomal acyl-coenzyme A oxidase 1 (ACOX1) gene using HepaRG (AID 2283467)
Method in brief: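 Measured by qRT-PCR against three housekeeping genes: ACOX1 transcript change in human HepaRG cells after 48 h dosing. Concentrations ran up to 100 uM in half-log steps. Curves were fitted bidirectionally relative to 0.5% DMSO.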

[3] = read-out: Alkaline Phosphatase, Placental (ALPP) gene, ALPP (gene 250); assay: LTEA_HepaRG_ALPP: Life Technologies and Expression Analysis (LTEA) Assay for Alkaline Phosphatase, Placental (ALPP) gene using HepaRG (AID 2283468);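 for AC50: differentiated human HepaRG liver cells in serum-free induction medium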
Method in brief: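 ALPP transcript level, measured by qRT-PCR and normalized to three housekeeping genes (ACTB, GAPDH, POLR2A), after 48 h dosing of differentiated HepaRG in serum-free induction medium. Top concentration 100 uM with half-log dilutions (8 points, 0.5% DMSO, duplicates); bidirectional fitting relative to DMSO.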

[4] = read-out: Bcl-2 (BAD) gene, BAD (gene 572); assay: LTEA_HepaRG_BAD: Life Technologies and Expression Analysis (LTEA) Assay for Bcl-2 (BAD) gene using HepaRG (AID 2283469)
Method in brief: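 BAD transcript change, measured by qRT-PCR against three housekeeping genes and fitted in both directions relative to 0.5% DMSO, after 48 h chemical treatment of human HepaRG liver cells at concentrations up to 100 uM.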

[5] = read-out: Bcl-2 (BAX) gene, BAX (gene 581); assay: LTEA_HepaRG_BAX: Life Technologies and Expression Analysis (LTEA) Assay for Bcl-2 (BAX) gene using HepaRG (AID 2283470)
Method in brief: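 Concentration-response endpoint fitted in both directions relative to 0.5% DMSO vehicle. Human HepaRG cultures receive test chemicals for 48 h at up to 100 uM; BAX mRNA is quantified by qRT-PCR against housekeeping genes.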

[6] = read-out: adenosine kinase (ADK) gene, ADK (gene 132); assay: LTEA_HepaRG_ADK: Life Technologies and Expression Analysis (LTEA) Assay for adenosine kinase (ADK) gene using HepaRG (AID 2283471)
Method in brief: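 Read-out is ADK transcript level measured by qRT-PCR and normalised to three housekeeping genes. Cells are human HepaRG, dosed for 48 h at up to 100 uM in 0.5% DMSO. Gain or loss of signal is fitted against DMSO controls.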

[7] = read-out: Alpha-fetoprotein (AFP) gene, AFP (gene 174); assay: LTEA_HepaRG_AFP: Life Technologies and Expression Analysis (LTEA) Assay for Alpha-fetoprotein (AFP) gene using HepaRG (AID 2283472)
Method in brief: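 After a 48 h plating period, cells are moved to serum-free induction medium and dosed in duplicate (100 uM maximum, half-log dilutions, 0.5% DMSO) for another 48 h. Total RNA goes to TaqMan qRT-PCR; AFP signal is housekeeping-normalized.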

[8] = read-out: BCL2L11 (gene 10018); assay: LTEA_HepaRG_BCL2L11: Life Technologies and Expression Analysis (LTEA) Assay for Bcl-2 (BCL2L11) gene using HepaRG (AID 2283473)
Method in brief: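 BCL2L11 transcript levels are measured by Fluidigm qRT-PCR, normalized to three housekeeping genes. HepaRG cultures were plated 48 h, then treated 48 h with test chemical (top 100 uM, half-log, 0.5% DMSO vehicle); curves were fitted bidirectionally against DMSO.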

[9] = read-out: Apolipoprotein A-V (APOA5) gene, APOA5 (gene 116519); assay: LTEA_HepaRG_APOA5: Life Technologies and Expression Analysis (LTEA) Assay for Apolipoprotein A-V (APOA5) gene using HepaRG (AID 2283474)
Method in brief: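 APOA5 transcript levels were quantified by qRT-PCR, normalized to three housekeeping genes, after 48 h chemical treatment of HepaRG cells (8 points, 100 uM maximum, half-log steps, 0.5% DMSO). Curves fitted in both directions against vehicle.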

[10] = read-out: Apoptosis regulator Bcl-2 (Homo sapiens) (UniProt P10415); assay: LTEA_HepaRG_BCL2: Life Technologies and Expression Analysis (LTEA) Assay for Bcl-2 gene using HepaRG (AID 2283475);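 note: BCL2 transcript by TaqMan qRT-PCR normalised to ACTB GAPDH and POLR2A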
Method in brief: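 Expression change of BCL2 mRNA in HepaRG after 48 h dosing, quantified by TaqMan qRT-PCR against three endogenous controls. Concentration-response used eight points up to 100 uM, vehicle 0.5% DMSO.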

[11] = read-out: Bcl-2 (BID) gene, BID (gene 637); assay: LTEA_HepaRG_BID: Life Technologies and Expression Analysis (LTEA) Assay for Bcl-2 (BID) gene using HepaRG (AID 2283476)
Method in brief: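 Gain or loss of BID expression is fitted relative to 0.5% DMSO vehicle. Human HepaRG liver cells received a 48 h chemical exposure over an eight-point concentration range.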

[12] = read-out: Caspase-3 (Homo sapiens) (UniProt P42574); assay: LTEA_HepaRG_CASP3: Life Technologies and Expression Analysis (LTEA) Assay for cysteine-aspartic acid protease (CASP3) using HepaRG (AID 2283477)
Method in brief: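 Expression of CASP3 was quantified by TaqMan qRT-PCR against three housekeeping genes (ACTB, GAPDH, POLR2A), bidirectionally versus 0.5% DMSO. HepaRG cultures received compounds in duplicate, top 100 uM with half-log steps, for 48 h in serum-free induction medium.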

[13] = read-out: Cytochrome P450 (CYP24A1), CYP24A1 (gene 1591); assay: LTEA_HepaRG_CYP24A1: Life Technologies and Expression Analysis (LTEA) Assay for Cytochrome P450 (CYP24A1) using HepaRG (AID 2283478)
Method in brief: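 mRNA of CYP24A1 quantified by TaqMan qRT-PCR (ACTB/GAPDH/POLR2A normalization) after 48 h chemical exposure of HepaRG cells, top concentration 100 uM, half-log steps, 0.5% DMSO vehicle, duplicates. Curves fitted bidirectionally against DMSO baseline.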

[14] = read-out: cysteine-aspartic acid protease (CASP8), CASP8 (gene 841); assay: LTEA_HepaRG_CASP8: Life Technologies and Expression Analysis (LTEA) Assay for cysteine-aspartic acid protease (CASP8) using HepaRG (AID 2283480)
Method in brief: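 HepaRG, 48 h exposure, duplicate wells; 8 conc, half-log from 100 uM, 0.5% DMSO. Serum-free induction medium. CASP8 mRNA by TaqMan qRT-PCR, norm. ACTB/GAPDH/POLR2A; gain/loss fitted vs DMSO.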

[15] = read-out: Cytochrome P450 (CYP2B6), CYP2B6 (gene 1555); assay: LTEA_HepaRG_CYP2B6: Life Technologies and Expression Analysis (LTEA) Assay for Cytochrome P450 (CYP2B6) using HepaRG (AID 2283481)
Method in brief: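 CYP2B6 transcript level quantified by qRT-PCR against three housekeeping genes, fitted bidirectionally relative to DMSO. HepaRG cultures received chemicals for 48 h, 8-point half-log series from 100 uM in 0.5% DMSO, duplicate wells, serum-free induction medium.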

[16] = read-out: Cytochrome P450 2C19 (Homo sapiens) (UniProt P33261); assay: LTEA_HepaRG_CYP2C19: Life Technologies and Expression Analysis (LTEA) Assay for CYP2C19 using HepaRG (AID 2283482)
Method in brief: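 CYP2C19 transcript levels by qRT-PCR, normalized to three housekeeping genes, in HepaRG cells after 48 h chemical exposure. Eight-point half-log series topping at 100 uM, 0.5% DMSO vehicle. Increases and decreases both fitted against DMSO.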

[17] = read-out: CYP2C8 (gene 1558); assay: LTEA_HepaRG_CYP2C8: Life Technologies and Expression Analysis (LTEA) Assay for CYP2C8 using HepaRG (AID 2283483)
Method in brief: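 CYP2C8 mRNA induction or loss, by qRT-PCR normalized to ACTB/GAPDH/POLR2A, is read in HepaRG cells after 48 h treatment. Concentrations run from 100 uM down in half-log dilutions, with 0.5% DMSO as vehicle and baseline.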

[18] = read-out: CYP2C9 (gene 1559); assay: LTEA_HepaRG_CYP2C9: Life Technologies and Expression Analysis (LTEA) Assay for CYP2C9 using HepaRG (AID 2283484)
Method in brief: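 Cells plated 48 h, switched to serum-free induction medium, then treated in duplicate for 48 h at eight concentrations (max 100 uM, 0.5% DMSO). RNA then analysed by qRT-PCR for CYP2C9; curves fitted in both directions relative to DMSO.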

[19] = read-out: CYP2E1 (gene 1571); assay: LTEA_HepaRG_CYP2E1: Life Technologies and Expression Analysis (LTEA) Assay for CYP2E1 using HepaRG (AID 2283485)
Method in brief: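 Differentiated HepaRG cells were treated in duplicate for 48 h with chemicals in 0.5% DMSO, from 100 uM downward in half-log dilutions. RNA was then analysed by qRT-PCR for CYP2E1 induction or loss.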

[20] = read-out: Cytochrome P450 (CYP1A2), CYP1A2 (gene 1544); assay: LTEA_HepaRG_CYP1A2: Life Technologies and Expression Analysis (LTEA) Assay for Cytochrome P450 (CYP1A2) using HepaRG (AID 2283479)
Method in brief: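 CYP1A2 transcript measured by TaqMan qRT-PCR against three housekeeping genes after 48-hour chemical exposure of HepaRG cells. Eight-point half-log series topping at 100 uM in 0.5% DMSO, duplicates; gain or loss fitted relative to vehicle.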

Measured: AC50

Sequence of Cytochrome P450 2C19 (Homo sapiens) (P33261 whole entry, looked up): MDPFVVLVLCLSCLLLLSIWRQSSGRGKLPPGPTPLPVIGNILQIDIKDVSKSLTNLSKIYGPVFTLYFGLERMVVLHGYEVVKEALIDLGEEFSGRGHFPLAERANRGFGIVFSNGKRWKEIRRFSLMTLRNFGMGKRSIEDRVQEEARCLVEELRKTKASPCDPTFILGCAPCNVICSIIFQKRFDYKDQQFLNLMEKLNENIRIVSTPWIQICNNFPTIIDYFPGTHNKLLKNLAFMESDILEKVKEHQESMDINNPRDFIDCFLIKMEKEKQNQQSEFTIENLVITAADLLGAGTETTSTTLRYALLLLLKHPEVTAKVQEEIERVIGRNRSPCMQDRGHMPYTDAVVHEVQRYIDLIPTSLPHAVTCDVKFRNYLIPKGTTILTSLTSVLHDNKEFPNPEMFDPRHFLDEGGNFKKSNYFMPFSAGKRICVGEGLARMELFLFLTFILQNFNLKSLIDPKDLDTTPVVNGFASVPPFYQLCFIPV
Sequence of Caspase-3 (Homo sapiens) (P42574 whole entry, looked up): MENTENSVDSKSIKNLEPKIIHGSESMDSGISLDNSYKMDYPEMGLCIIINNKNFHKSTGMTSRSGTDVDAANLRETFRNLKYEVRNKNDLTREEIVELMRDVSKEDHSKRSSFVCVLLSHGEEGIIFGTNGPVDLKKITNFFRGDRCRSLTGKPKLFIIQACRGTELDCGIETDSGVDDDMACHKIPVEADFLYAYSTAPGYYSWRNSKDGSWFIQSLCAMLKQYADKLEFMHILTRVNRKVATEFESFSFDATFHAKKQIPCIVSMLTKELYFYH
Sequence of Apoptosis regulator Bcl-2 (Homo sapiens) (P10415 whole entry, looked up): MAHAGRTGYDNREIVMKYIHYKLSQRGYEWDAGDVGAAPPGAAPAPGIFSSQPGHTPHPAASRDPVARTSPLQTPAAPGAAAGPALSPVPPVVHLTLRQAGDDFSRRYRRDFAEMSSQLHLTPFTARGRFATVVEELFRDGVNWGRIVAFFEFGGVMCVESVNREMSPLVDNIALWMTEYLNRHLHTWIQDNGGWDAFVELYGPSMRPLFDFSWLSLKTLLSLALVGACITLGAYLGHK

O=C1NC(=O)C(c2ccccc2)(c2ccccc2)N1
active: [15] 1.18 µM | [16] 14.1 µM | [17] 13.1 µM | [19] 29.7 µM
not listed: [20]
inactive: all other assays above

O=Cc1ccccc1C=O
active: [20] 7.32 µM | [15] 23.3 µM
not listed: [10]
inactive: all other assays above

C/C=C/c1ccc(OC)cc1
not listed: [10] | [20]
inactive: all other assays above

CC(C)c1cccc(C(C)C)c1NC(=O)NS(=O)(=O)c1cc(C(C)(C)O)co1
active: [15] 5.18 µM | [16] 8.04 µM | [19] 33.9 µM
not listed: [2]
inactive: all other assays above

CCCCCCCCCC[N+](C)(C)[O-]
active: [15] 34 µM
not listed: [10]
inactive: all other assays above

CC(C)NCC(O)c1ccc(O)c(O)c1 (configuration not stated)
active: [1] 0.182 µM | [2] 0.224 µM | [3] 0.0927 µM | [7] 0.261 µM | [10] 0.239 µM | [15] 0.132 µM | [18] 0.175 µM | [19] 0.304 µM
not listed: [11] | [16] | [20]
inactive: all other assays above

CC(C)OC(=O)C(C)(C)Oc1ccc(C(=O)c2ccc(Cl)cc2)cc1
active: [9] 0.0432 µM | [20] 28.1 µM | [15] 63.3 µM
not listed: [11]
inactive: all other assays above

OCC(O)CO
active: [15] 22.6 µM
not listed: [11]
inactive: all other assays above

NC1CCCCC1
not listed: [20]
inactive: all other assays above

CCCCCCCCCCCCCCCCO
active: [15] 13.1 µM | [19] 50 µM
not listed: [10]
inactive: all other assays above

Cc1ccc(-c2cc(C(F)(F)F)nn2-c2ccc(S(N)(=O)=O)cc2)cc1
active: [1] 89.6 µM | [2] 92.9 µM | [6] 93.8 µM | [8] 82.5 µM | [20] 15.8 µM | [15] 90.2 µM | [16] 23.6 µM | [19] 38.2 µM
not listed: [10] | [11]
inactive: all other assays above

O=C1OC(c2ccc(O)cc2)(c2ccc(O)cc2)c2ccccc21
active: [2] 50 µM | [7] 77.4 µM | [10] 50 µM | [20] 72.4 µM | [15] 84.7 µM | [16] 76.9 µM | [17] 78.7 µM | [18] 82 µM
not listed: [11]
inactive: all other assays above

CN(C)C(=O)NC1(c2ccccc2)CCN(CC[C@@]2(c3ccc(F)c(F)c3)CN(C(=O)c3ccccc3)CCO2)CC1
active: [1] 47 µM | [7] 36.8 µM | [9] 29.8 µM | [20] 47 µM | [16] 2.65 µM | [19] 29.6 µM
not listed: [10] | [11]
inactive: all other assays above
